tested on: Trypanosoma cruzi; assay: Trypanosoma cruzi phosphomannomutase and mannose-1-phosphate guanylyltransferase assay; format: functional; set-up: scale not given: direction of the effect not stated beside the values; conditions: 10 µM

SMILES	Percent Effect
CN(C)C(=O)COC[C@]12COC[C@H]1CN(CC1CCC1)C2	4.79%
COCCN1CC[C@H](O)[C@@H]1Cc1ccccc1	0.786%
Cc1cc(O)nc(C2CCCN(Cc3ccncc3)C2)n1 (stereo not given)	3.75%
CN(C)C(=O)c1ccc2c(c1)N(C)C(CC(=O)NCc1ccno1)CO2 (stereo not given)	1.85%
COc1c(CNCc2ccc(C(=O)NC3CC3)cc2)c(C)nn1C	-3.18%
CN(C)CC1CN(C(=O)NCc2ccccc2)Cc2nccn2C1 (stereo not given)	-1.59%
CC(=O)NCC(=O)N1CCC2(CC1)CN(c1cccnc1)C(=O)CO2	-3.42%
O=C(NCCN1CCOCC1)c1cc(-c2ccc3c(c2)CCO3)n[nH]1	1.57%
CC(C)c1cc(NC(=O)CN2CCCC2Cn2cccn2)on1 (stereo not given)	-1.59%
CCC(=O)Nc1nnc(CCCOc2ccccc2)s1	1.77%
Cc1cc(C)n(C2CCCN(C(=O)C3=NN(C)C(=O)CC3)C2)n1 (stereo not given)	5%
CC1CCc2nc(O)c(C(=O)NCc3cccc(F)c3)cc2C1 (stereo not given)	-3.54%
Cc1nc2c(c(NC3CC3)n1)CCN(C(=O)C(C)(C)O)CC2	-4.99%
CCCN1CCC(N(Cc2ncc(C)o2)C(C)=O)C1 (stereo not given)	2.05%
O=C1NCCN1C1CCCN(Cc2coc(-c3ccc(F)cc3)n2)C1 (stereo not given)	10.9%
Cc1noc(C)c1CN(C)CC1CCCN1c1cccnn1 (stereo not given)	0.0979%
Cc1noc(C)c1CN1C(=O)[C@H]2CC[C@@H]1CN(Cc1cccnc1N)C2	-8.46%
Cc1cc(C)n(CC2CCCCN2Cc2cscn2)n1 (stereo not given)	-1.27%
Cc1cc(CNC(=O)C2CCCCN2C(=O)OC(C)(C)C)no1 (stereo not given)	-2.83%
O=C(c1csc(-c2cccs2)n1)N1CCCC1Cn1cccn1 (stereo not given)	-3.83%

SMILES	Percent Effect
O=C(CSCC1CC1)N1CCCC(c2nccn2Cc2ccncc2)C1 (stereo not given)	2.62%
CCN1CC(C(=O)N2CCC(Oc3ccccc3Cl)CC2)CC1=O (stereo not given)	-11.5%
CNC(=O)CCNC(=O)c1cccc(Cn2nc(C)cc2C)c1	5.15%
CN(CC(=O)N1CCCC1Cn1cccn1)C1CC1 (stereo not given)	1.04%
O=C(Cn1nc(-c2ccc(F)cc2)oc1=O)Nc1ccccc1	3.01%
Cc1cnccc1N1CCCN(C(=O)CCCc2cn[nH]c2)CC1	3.92%
Cc1ncccc1CNCC1CCN(CC(O)c2ccccc2)CC1 (stereo not given)	-0.308%
CCc1nc(CN(C)C2CCN(Cc3cnc(C)cn3)C2)no1 (stereo not given)	5.38%
CSc1ccc(NC(=O)Nc2ccc3c(c2)N(S(C)(=O)=O)CC3)cc1	3.06%
O=C(Cn1ccc2c(Cl)cccc21)N[C@@H](C(=O)O)c1ccccc1	-4.71%
Cc1ccc(C2CSCCN2C(=O)c2ccsc2)o1 (stereo not given)	-1.66%
COc1ccc(NC(=O)CNc2ccc(Br)cc2F)cc1	-0.487%
CNS(=O)(=O)c1cccc(CNc2cc(C(F)(F)F)ccn2)c1	-6.13%
CN(C)c1ccc(CCNC(=O)C2CCC(=O)N(C3CCCC3)C2)cc1 (stereo not given)	-2.04%
CC(C)c1nn(C)c(N2CCOCC2)c1CN[C@H](C)CO	-1.96%
Cc1nccn1CC1CCCN1S(=O)(=O)Cc1ccon1 (stereo not given)	3.68%
COc1cccc(OCCNC(=O)CN2CCN(C)CC2C)c1 (stereo not given)	6.59%
Cc1cc(C)cc(N(C)S(=O)(=O)c2cc(C(=O)O)cs2)c1	5.57%
CCOc1cccc(C(C)NCc2ccc(OC)c(OC)c2OC)c1 (stereo not given)	8.08%
CC(NC(=O)CNCCn1cccn1)c1ccc2c(c1)CCCC2 (stereo not given)	3.37%

target: T1, Arginase-2, mitochondrial (Homo sapiens) (UniProt P78540); assay: in vitro enzyme assay to detect the production of urea directly proportional to the activity of Arginase II; format: functional; set-up: scale not given: in the data most compounds retested in dose-response had high values; conditions: 33.3 µM
T1 sequence (whole entry): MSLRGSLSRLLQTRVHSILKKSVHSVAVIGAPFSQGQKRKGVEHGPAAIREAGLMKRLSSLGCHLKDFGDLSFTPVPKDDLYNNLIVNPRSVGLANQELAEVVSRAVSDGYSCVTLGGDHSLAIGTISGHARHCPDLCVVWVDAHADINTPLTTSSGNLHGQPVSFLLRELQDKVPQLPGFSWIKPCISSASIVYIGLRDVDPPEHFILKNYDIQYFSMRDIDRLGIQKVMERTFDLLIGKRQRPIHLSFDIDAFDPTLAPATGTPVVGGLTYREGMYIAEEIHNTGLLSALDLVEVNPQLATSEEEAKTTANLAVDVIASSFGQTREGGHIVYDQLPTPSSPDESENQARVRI

SMILES	Percent Effect
CN(C)C(=O)COC[C@]12COC[C@H]1CN(CC1CCC1)C2	6.7%
COCCN1CC[C@H](O)[C@@H]1Cc1ccccc1	6.87%
Cc1cc(O)nc(C2CCCN(Cc3ccncc3)C2)n1 (stereo not given)	-0.696%
CN(C)C(=O)c1ccc2c(c1)N(C)C(CC(=O)NCc1ccno1)CO2 (stereo not given)	15%
COc1c(CNCc2ccc(C(=O)NC3CC3)cc2)c(C)nn1C	2.8%
CN(C)CC1CN(C(=O)NCc2ccccc2)Cc2nccn2C1 (stereo not given)	-3.19%
CC(=O)NCC(=O)N1CCC2(CC1)CN(c1cccnc1)C(=O)CO2	2.87%
O=C(NCCN1CCOCC1)c1cc(-c2ccc3c(c2)CCO3)n[nH]1	-5.11%
CC(C)c1cc(NC(=O)CN2CCCC2Cn2cccn2)on1 (stereo not given)	3.24%
CCC(=O)Nc1nnc(CCCOc2ccccc2)s1	-9.68%
Cc1cc(C)n(C2CCCN(C(=O)C3=NN(C)C(=O)CC3)C2)n1 (stereo not given)	-12.8%
CC1CCc2nc(O)c(C(=O)NCc3cccc(F)c3)cc2C1 (stereo not given)	-5.46%
Cc1nc2c(c(NC3CC3)n1)CCN(C(=O)C(C)(C)O)CC2	-0.319%
CCCN1CCC(N(Cc2ncc(C)o2)C(C)=O)C1 (stereo not given)	-0.744%
O=C1NCCN1C1CCCN(Cc2coc(-c3ccc(F)cc3)n2)C1 (stereo not given)	-1.29%
Cc1noc(C)c1CN(C)CC1CCCN1c1cccnn1 (stereo not given)	0.21%
Cc1noc(C)c1CN1C(=O)[C@H]2CC[C@@H]1CN(Cc1cccnc1N)C2	3.53%
Cc1cc(C)n(CC2CCCCN2Cc2cscn2)n1 (stereo not given)	4.42%
Cc1cc(CNC(=O)C2CCCCN2C(=O)OC(C)(C)C)no1 (stereo not given)	0.744%
O=C(c1csc(-c2cccs2)n1)N1CCCC1Cn1cccn1 (stereo not given)	1.08%

SMILES	Percent Effect
O=C(CSCC1CC1)N1CCCC(c2nccn2Cc2ccncc2)C1 (stereo not given)	2.65%
CCN1CC(C(=O)N2CCC(Oc3ccccc3Cl)CC2)CC1=O (stereo not given)	-4.39%
CNC(=O)CCNC(=O)c1cccc(Cn2nc(C)cc2C)c1	-3.09%
CN(CC(=O)N1CCCC1Cn1cccn1)C1CC1 (stereo not given)	0%
O=C(Cn1nc(-c2ccc(F)cc2)oc1=O)Nc1ccccc1	-2.3%
Cc1cnccc1N1CCCN(C(=O)CCCc2cn[nH]c2)CC1	-1.36%
Cc1ncccc1CNCC1CCN(CC(O)c2ccccc2)CC1 (stereo not given)	-1.07%
CCc1nc(CN(C)C2CCN(Cc3cnc(C)cn3)C2)no1 (stereo not given)	-3.42%
CSc1ccc(NC(=O)Nc2ccc3c(c2)N(S(C)(=O)=O)CC3)cc1	-93.5%
O=C(Cn1ccc2c(Cl)cccc21)N[C@@H](C(=O)O)c1ccccc1	-7.57%
Cc1ccc(C2CSCCN2C(=O)c2ccsc2)o1 (stereo not given)	4.22%
COc1ccc(NC(=O)CNc2ccc(Br)cc2F)cc1	0%
CNS(=O)(=O)c1cccc(CNc2cc(C(F)(F)F)ccn2)c1	5.21%
CN(C)c1ccc(CCNC(=O)C2CCC(=O)N(C3CCCC3)C2)cc1 (stereo not given)	1.56%
CC(C)c1nn(C)c(N2CCOCC2)c1CN[C@H](C)CO	1.44%
Cc1nccn1CC1CCCN1S(=O)(=O)Cc1ccon1 (stereo not given)	-6.84%
COc1cccc(OCCNC(=O)CN2CCN(C)CC2C)c1 (stereo not given)	-2.77%
Cc1cc(C)cc(N(C)S(=O)(=O)c2cc(C(=O)O)cs2)c1	-5.21%
CCOc1cccc(C(C)NCc2ccc(OC)c(OC)c2OC)c1 (stereo not given)	4.69%
CC(NC(=O)CNCCn1cccn1)c1ccc2c(c1)CCCC2 (stereo not given)	-6.41%

From ChEMBL document CHEMBL3988442, “University of Dundee, Small-Polar-MMV Screening Library” (2021)
